Records with an inconclusive call do not appear. Where a structure was tested more than once in an assay, its records may differ in their call. Active and inactive are the calls of the source. How the source made its calls: active means hit-call score of the fitted dose curve at least 0.9, where 1 is the maximum; inconclusive means response in the unintended direction; inactive means score below 0.9.
Target: Nuclear receptor subfamily 4 group A member 2 (Homo sapiens) (UniProt P43354)
Assay: ATG_NURR1_TRANS: Attagene TRANS-FACTORIAL HepG2 Assay for human Nuclear Receptor Related Protein 1 (NURR1) (AID 2282985)
Conditions: HepG2 Attagene TRANS reporter, mRNA readout
Description: ATG_TRANS is a cell-based, multiplexed-readout assay that uses HepG2, a human liver cell line, with measurements taken at 24 hours after chemical dosing in a 24-well plate.ATG_NURR1_TRANS is one of 30 assay component(s) measured or calculated from the ATG_TRANS assay. It is designed to make measurements of mRNA induction, a form of inducible reporter, as detected with fluorescence intensity signals by Reverse transcription polymerase chain reaction (RT-PCR) and Capillary electrophoresis technology.Data from the assay component ATG_NURR1_TRANS was analyzed into 1 assay endpoint. This assay endpoint, ATG_NURR1_TRANS, was analyzed in the positive analysis fitting direction relative to DMSO as the negative control and baseline of activity. Using a type of inducible reporter, measures of mRNA for gain-of-signal activity can be used to understand the reporter gene at the transcription factor-level as they relate to the gene NR4A2. Furthermore, this assay endpoint can be referred to as a primary readout, because this assay has produced multiple assay endpoints where this one serves a reporter gene function. To generalize the intended target to other relatable targets, this assay endpoint is annotated to the nuclear receptor intended target family, where the subfamily is orphan.
Human liver HepG2 cells are transiently transfected with multiple reporter transcription units (MRTUs) in 6-well plates using FuGene 6 reagent (Roche; 3 ml FuGene/1 mg DNA). The MRTU constructs are regulated by a cis-regulating element (promoter). […] A major difference between the CIS and TRANS system is that in CIS activities of endogenous TFs are measured, whereas the TRANS assay evaluates changes in activities of exogenous, chimeric NR-Gal4 proteins. […] At the end of 24 hour incubation, total RNA was isolated using TriZol reagent (Invitrogen). The isolated RNA is then reverse-transcribed using oligo(dT) primer and Mo-MLV reverse transcriptase (Invitrogen) with DNAse I (Ambion) treatment for 30 min. The one-tenth of the produced cDNA was amplified by PCR using Taq DNA polymerase (Invitrogen) and two reporter sequence-specific primers. The PCR products were fluorescently labeled by primer extension with 6-arboxyfluorescein (6-FAM) 5'-labeled reporter sequence-specific primer (2 min at 95 C, 20 s at 68 C and 10 min at 72 C) and these products were digested with 5U of HpaI (New England Biolabs) for 2h at 37 C. The fragments were purified using Qiaquick PCR columns (Qiagen), analyzed on an ABI 3130xL genetic analyzer (Applied Biosystems) with peak positions identified by using a set of X-rhodamine (ROX)-labeled MapMarker1000 molecular weight standards (BioVentures). The raw capillary electrophoresis data was processed using Attagraph software (Attagene).

Chain of Nuclear receptor subfamily 4 group A member 2 (Homo sapiens) (P43354 whole entry, looked up): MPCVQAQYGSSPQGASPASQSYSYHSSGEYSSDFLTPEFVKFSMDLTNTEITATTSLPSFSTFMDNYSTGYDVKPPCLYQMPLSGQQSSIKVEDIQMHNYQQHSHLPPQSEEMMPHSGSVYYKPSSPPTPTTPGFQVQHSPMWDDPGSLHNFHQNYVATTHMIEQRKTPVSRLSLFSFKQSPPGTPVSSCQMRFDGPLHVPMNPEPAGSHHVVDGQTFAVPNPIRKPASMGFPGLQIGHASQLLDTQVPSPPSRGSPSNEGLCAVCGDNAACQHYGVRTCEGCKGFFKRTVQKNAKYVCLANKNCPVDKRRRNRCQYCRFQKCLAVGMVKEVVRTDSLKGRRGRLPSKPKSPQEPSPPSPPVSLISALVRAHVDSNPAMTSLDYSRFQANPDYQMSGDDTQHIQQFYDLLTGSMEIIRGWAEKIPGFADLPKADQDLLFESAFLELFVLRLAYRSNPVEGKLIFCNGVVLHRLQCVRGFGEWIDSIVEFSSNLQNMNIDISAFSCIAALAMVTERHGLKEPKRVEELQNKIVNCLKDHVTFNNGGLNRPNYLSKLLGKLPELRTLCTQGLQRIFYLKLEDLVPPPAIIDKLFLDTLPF

SMILES	outcome	AC50
CN(C)c1ccc(N=O)cc1	inactive	
CCCCCCCCCCCCOS(=O)(=O)O	inactive	
Cc1ccc(OP(=O)(Oc2ccc(C)cc2C)Oc2ccc(C)cc2C)c(C)c1	inactive	
CCN(CC)C(=O)C(Cl)=C(C)OP(=O)(OC)OC	inactive	
O=C(Cc1ccccc1)OCCc1ccccc1	inactive	
CC(C)(C1CCC(O)CC1)C1CCC(O)CC1 (stereo not given)	inactive	
CCOC(=O)OC1=C(c2cc(C)ccc2C)C(=O)NC12CCC(OC)CC2 (stereo not given)	inactive	
O=C(O)C1(c2ccc3c(c2)OC[C@H](Cc2ccc(-c4ccccc4)cc2)[C@H]3O)CCCC1	inactive	
Clc1ccc(C(Cl)(Cl)Cl)cn1	inactive	
Cc1cc(Cl)ccc1OCCCC(=O)O	inactive	
Cc1ccccc1OP(=O)(Oc1ccccc1)Oc1ccccc1		25.2 µM (active)
O=c1nc(O)n(Cl)c(=O)n1Cl	inactive	
O=S(=O)(Oc1ccc(Cl)cc1)c1ccc(Cl)cc1	inactive	
O=c1oc2ccccc2c(O)c1C(CC(O)c1ccc(-c2ccc(Br)cc2)cc1)c1ccccc1 (stereo not given)	inactive	22.3 µM (active)
CC(C)(c1ccccc1)c1cc(-n2nc3ccccc3n2)c(O)c(C(C)(C)c2ccccc2)c1	inactive	
C=CCOC(F)(C(F)(F)F)C(F)(F)F	inactive	
CNC(=O)O/N=C/C(C)(C)S(C)(=O)=O	inactive	
C=CC(=O)[O][Sn]([CH2]CCC)([CH2]CCC)[CH2]CCC		0.00109 µM (active)
c1cc[c]([Sb]([c]2ccccc2)[c]2ccccc2)cc1		17.5 µM (active)
O=S(=O)(c1ccc(Cl)cc1)c1cc(Cl)c(Cl)cc1Cl	inactive	

SMILES	outcome	AC50
[F][Sn]([c]1ccccc1)([c]1ccccc1)[c]1ccccc1		0.00363 µM (active)
Brc1ccc(Oc2c(Br)cc(Br)cc2Br)c(Br)c1	inactive	
O=C(NC(=O)c1c(F)cccc1F)Nc1cc(Cl)c(Oc2ncc(C(F)(F)F)cc2Cl)c(Cl)c1	inactive	
CCOP(=S)(OCC)SCS(=O)(=O)C(C)(C)C	inactive	
O=C1c2ccccc2C(=O)C1C(=O)C(c1ccccc1)c1ccc(Cl)cc1 (stereo not given)		4.69 µM (active)
OC[P+](CO)(CO)CO	inactive	
ClCc1ccccc1Cl	inactive	
OC[C@@H](O)[C@H]1O[C@@H]2O[C@H](C(Cl)(Cl)Cl)O[C@@H]2[C@H]1O	inactive	
O=NN1CCCCCC1	inactive	
ClCCN1CCOCC1	inactive	
COc1ccc(N)cc1	inactive	
N#Cc1ccncc1	inactive	
Cc1ccccc1OP(=O)(Oc1ccccc1C)Oc1ccccc1C		26.7 µM (active)
CCOC(=O)CCN(SN(C)C(=O)Oc1cccc2c1OC(C)(C)C2)C(C)C		157 µM (active)
CC1(C)[C@H](C(=O)O[C@H](C#N)c2cccc(Oc3ccccc3)c2)[C@@H]1/C=C(\Cl)C(F)(F)F	inactive	
CCOP(=O)(OCC)OC(=CCl)c1ccc(Cl)cc1Cl		100 µM (active)
C[CH2][Hg][S]c1ccccc1C(=O)O	inactive	
c1csc(-c2ccc(-c3cccs3)s2)c1		3.59 µM (active)
O=C1C=CC(=O)c2ccccc21	inactive	

From PubChem BioAssay (EPA / NIEHS)
